The results in this text go back to PubChem BioAssay (NCI).

Compounds without any hit were thinned out: in the full panel of roughly 83,000, 20% have a hit.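 Note: values are percent growth. 100 is the growth of untreated cells, values between 100 and 0 indicate rising inhibition; between -100 and 0 indicates cell death.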 Values without a mark were called inactive. The source made the active and inactive calls. The calls were made as follows: active = growth percent below 10; inactive = the rest.

Holding throughout (test): NCI-60 one-dose screen, 48 h (100 = growth as untreated, 0 = no growth, -100 = all killed)
Holding throughout (conditions): 10 µM unless noted

The subject of assay [1] is SK-MEL-2 melanoma.
Assay [2] relates to EKVX NSCLC.
Assay [3] relates to SN12C renal.
For assay [4], the system named is UO-31 renal.
For assay [5], the system named is TK-10 renal.
Assay [6] deals with ACHN renal.
Assay [7] concerns CAKI-1 renal.
Assay [8] relates to A498 renal.
Assay [9] has as its system CCRF-CEM leukemia.
Assay [10] has as its system MOLT-4 leukemia.

With `COC(=O)[C@]12CC[C@@H](C(/C=C/c3cccnc3)=N/O)[C@@H]1[C@H]1CC[C@@H]3[C@@]4(C)CC(=C/c5cccnc5)/C(=N/O)C(C)(C)[C@@H]4CC[C@@]3(C)[C@]1(C)CC2`, the growth was 46% in assay [1]; 26% in assay [2]; 44.5% in assay [3]; 19.5% in assay [4]; 67.9% in assay [5]; 42.9% in assay [6]. The growth was 23.7% in [7], 92.5% in assay [8], 16.6% in [9] and 2.12% (active) in assay [10].

Regarding `COc1ccc(-c2cc(-c3c(C)oc4cc5occc5c(OC)c4c3=O)nc(N)c2C#N)cc1OC`, the growth is 60.7% in [1]; 92.8% in assay [2]; 77.6% in [3]; 45.2% in assay [4]; 77.1% in [5]; 65.6% in assay [6]. Besides, the growth in [7] was 38.9%; in assay [8] it was 23.7%; in [9], 43.8%; in [10] it was 30.9%.

On to `COc1ccc2c(c1)c1nc3cc(C)c(C)cc3nc1n2CCN(C)C`, for which the growth in assay [1] is 26.4%; in assay [2], 13.2%; in assay [3], 17%; in [4], -24.1% (active); in [5], 39.3%; in assay [6], -11.4% (active). Further, the growth is 4.98% (active) in assay [7], 45% in assay [8], 6.67% (active) in assay [9] and 0.921% (active) in assay [10].

Take `CC1(C)NCCC[C@]2(C)[C@H]3CC[C@@H]4[C@H]5[C@H](C(=O)/C=C/c6ccccn6)CC[C@]5(CO)CC[C@@]4(C)[C@]3(C)CC[C@@H]12`: the growth was 108% in assay [1]; 101% in assay [2]; 62.4% in [3]; 66.8% in assay [4]; 176% in [5]; 73.4% in assay [6]. For the same compound, the growth in assay [7] is 32.7%; in assay [8], 84%; in [9], 12.3%; in [10] it was 3.77% (active).

In the case of `COC(=O)[C@]12CC[C@@H](C(=O)/C=C/c3cccnc3)[C@@H]1[C@H]1CC[C@@H]3[C@@]4(C)C/C(=C/c5cccnc5)C(=O)C(C)(C)[C@@H]4CC[C@@]3(C)[C@]1(C)CC2`, the growth in [1] was -61.1% (active); in assay [2], -76.3% (active); in [3], -77.8% (active); in assay [4], -100% (active); in [5], -60.5% (active); in [6], -100% (active). Further, the growth in [7] is -78.7% (active); in assay [8], -91.2% (active); in [9], 0.953% (active); in assay [10] it was -31.3% (active).

With `COc1cccc(-c2nn(-c3ccccc3)cc2-c2ccnc(NCCCNS(=O)(=O)c3ccccc3)c2)c1`, the growth in assay [1] was 29.7%; in assay [2], 46.5%; in [3], 38.7%; in assay [4] it was 13.8%; in [5] it was 46.9%; in assay [6] it was 28.1%. The growth in [7] was 48.4%; in assay [8], 42.3%; in [9], 14.4%; in assay [10], 8.92% (active).

In the case of `C=C(C)[C@@H]1CC[C@]2(C=NCCCNCCCCNCCCN)CC[C@]3(C)[C@H](CC[C@@H]4[C@@]5(C)CCCNC(C)(C)[C@@H]5CC[C@]43C)[C@@H]12`, the growth in assay [1] was 132%; in assay [2] it was 102%; in [3], 91.1%; in assay [4], 92.1%; in [5] it was 120%; in [6], 105%. Further, the growth in assay [7] was 80.6%; in assay [8], 95.6%; in assay [9], 94.4%; in [10], 93.4%.

For `CC1(C)C(=O)/C(=C\c2ccco2)C[C@]2(C)[C@H]3CC[C@@H]4[C@@H](C(=O)/C=C/c5ccco5)CC[C@@]4(C)[C@]3(C)CC[C@@H]12`, the growth in assay [1] was -0.219% (active); in [2], 105%; in [3], 87.2%; in assay [4] it was 58.9%; in [5], 107%; in [6] it was 19.3%. Moreover, the growth was 53.9% in [7], 91.3% in assay [8], 50.6% in assay [9] and 68.3% in [10].

For the compound `CC(=O)Nc1cc(F)cc(C(F)(F)F)c1Cl`, the growth in [1] was 105%; in [2] it was 98%; in [3], 105%; in [4], 92.8%; in assay [5], 104%; in [6], 99.3%. Also, the growth in assay [7] is 91.5%; in [8] it was 100%; in assay [9] it was 102%; in assay [10] it was 105%.

For the compound `CCN1CCN(C(=O)[C@@]2(C)CC[C@]3(C)CC[C@]4(C)C(=CC(=O)[C@@H]5[C@@]6(C)CC[C@H](OC7C[C@@H](O)[C@@H](O)C(C)O7)C(C)(C)[C@@H]6CC[C@]54C)[C@@H]3C2)CC1` (stereo not given in full), the growth in [1] is 105%; in [2], 80.4%; in assay [3] it was -64.7% (active); in [4], -80.8% (active); in assay [5], 136%; in assay [6] it was 79.5%. Also, the growth in assay [7] was 89.4%; in assay [8], 95.5%; in [9] it was 0.503% (active); in assay [10], 0.754% (active).

As to `Cc1oc(-c2ccccc2Cl)cc1C(=O)Nc1ccc(S(N)(=O)=O)cc1`, the growth in assay [1] was 104%; in [2] it was 91.9%; in [3] it was 98.2%; in assay [4] it was 88.7%; in assay [5], 126%; in [6], 106%. Moreover, the growth in assay [7] was 93.9%; in [8] it was 105%; in assay [9], 96.2%; in [10] it was 96.3%.
